Eleven molecules from PubChem BioAssay (NCATS) can be followed below.

Each structure is given as a SMILES string. Inconclusive results are not listed. The source made the active and inactive calls. The call rests on the fitted dose curve; in most records, active means well fitted curve in the direction sought with a large enough effect; inconclusive means small, poorly fitted or top-dose-only effect, or another doubt; inactive means no such curve, though single readings can be large; an effect the other way counts as inactive or inconclusive.

Assay [1] can be described thus: qHTS of pediatric cancer cell lines to identify multiple opportunities for drug repurposing: Confirmatory screen for A673 cells (AID 1347110).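 Further: cells exposed to compound for 48 h before the viability read; nearly all actives have a fitted effect of over 65% in size.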 The gist of the method:
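qHTS titration format: primary MIPE 0.78 nM-46 µM (11 pts), NPC 0.59 nM-46 µM; confirmation 11 pts. 48 h, CTG luminescence.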
(Quantitative high-throughput screening tests each substance at several concentrations.)

Assay [2] can be described thus: qHTS of pediatric cancer cell lines to identify multiple opportunities for drug repurposing: Confirmatory screen for SK-N-MC cells (AID 1347111).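 Further: cells exposed to compound for 48 h before the readout; nearly all actives have a fitted effect of over 70% in size.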 In short, it runs like this: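 Seed 500-1,000 cells/well; rest 5 h at 37 degrees C. Pin-transfer compounds, 11-point titration. Incubate 48 h. Add CellTiter-Glo, 15 min RT, read luminescence.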
Assay [3] in a line: qHTS of pediatric cancer cell lines to identify multiple opportunities for drug repurposing: Confirmatory screen for DAOY cells (AID 1347114). Further: nearly all actives have a fitted effect of over 65% in size. In short, it runs like this:
(§1)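 Viability measured as metabolically active cells via CellTiter-Glo luminescence following 48 hours of compound exposure, 11-point dilutions in confirmatory testing. 500-1,000 cells/well plated 5 hours before dosing; controls were DMSO and 2.3 µM bortezomib.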

Assay [4] in a line: qHTS of pediatric cancer cell lines to identify multiple opportunities for drug repurposing: Confirmatory screen for SJ-GBM2 cells (AID 1347116). Further: nearly all actives have a fitted effect of over 60% in size. The gist of the method:
as §1

Assay [5] in a line: qHTS of pediatric cancer cell lines to identify multiple opportunities for drug repurposing: Confirmatory screen for TC32 cells (AID 1347118).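 Further: cells exposed to compound for 48 h before the read; nearly all actives have a fitted effect of over 65% in size.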 In short, it runs like this:
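Measured quantity: luminescence from CellTiter-Glo, reflecting metabolically active TC32 cells following 48 h of compound. Curves came straight from multi-point titrations, with 8 or 11 points in primary and 11 in confirmatory screening.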

Assay [6] is described as follows: qHTS of pediatric cancer cell lines to identify multiple opportunities for drug repurposing: Confirmatory screen for control Hh wild type fibroblast cells (AID 1347121). Further: nearly all actives have a fitted effect of over 70% in size. In short, it runs like this: (§2)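 Cells (500-1,000/well) rested 5 h, then received compounds for 48 h; metabolically active cells were measured by CellTiter-Glo luminescence. Final concentrations spanned up to 46 µM (MIPE, 11-point) or 0.59 nM-46 µM (NPC, 8-point) in primary screens, 11-point in follow-ups.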

Assay [7] can be described thus: qHTS of pediatric cancer cell lines to identify multiple opportunities for drug repurposing: Confirmatory screen for U-2 OS cells (AID 1347122). Further: nearly all actives have a fitted effect of over 65% in size. In short, it runs like this:
as §2

Assay [8] in a line: qHTS of pediatric cancer cell lines to identify multiple opportunities for drug repurposing: Confirmatory screen for RD cells (AID 1347124). The gist of the method: as §2
Assay [9] can be described thus: qHTS of pediatric cancer cell lines to identify multiple opportunities for drug repurposing: Confirmatory screen for Rh18 cells (AID 1347125). Further: nearly all actives have a fitted effect of over 55% in size. In short, it runs like this:
as §2

Assay [10] can be described thus: qHTS of pediatric cancer cell lines to identify multiple opportunities for drug repurposing: Confirmatory screen for Rh30 cells (AID 1347126). Further: nearly all actives have a fitted effect of over 55% in size. The gist of the method:
as §2

Assay [11] in a line: qHTS of pediatric cancer cell lines to identify multiple opportunities for drug repurposing: Confirmatory screen for OHS-50 cells (AID 1347128).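 Further: compound exposure lasted 48 h at 37 degrees C; nearly all actives have a fitted effect of over 55% in size.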 In short, it runs like this: as §2
A short description of assay [12]: qHTS of pediatric cancer cell lines to identify multiple opportunities for drug repurposing: Confirmatory screen for LAN-5 cells (AID 1347113). Further: nearly all actives have a fitted effect of over 65% in size. In short, it runs like this:
as §2

The nature of assay [13]: qHTS of pediatric cancer cell lines to identify multiple opportunities for drug repurposing: Confirmatory screen for NB-EBc1 cells (AID 1347115).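 Further: cells exposed to compound for 48 h before the viability read; nearly all actives have a fitted effect of over 45% in size.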 In short, it runs like this: as §2
Assay [14] is described as follows: qHTS of pediatric cancer cell lines to identify multiple opportunities for drug repurposing: Confirmatory screen for MG 63 (6-TG R) cells (AID 1347119). Further: nearly all actives have a fitted effect of over 55% in size. In short, it runs like this: as §2
Assay [15] is described as follows: qHTS of pediatric cancer cell lines to identify multiple opportunities for drug repurposing: Confirmatory screen for SK-N-SH cells (AID 1347129).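 Further: cells exposed to compound for 48 h before viability read; nearly all actives have a fitted effect of over 60% in size.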 In short, it runs like this: as §2
Assay [16] is described as follows: qHTS of pediatric cancer cell lines to identify multiple opportunities for drug repurposing: Confirmatory screen for BT-12 cells (AID 1347112). In short, it runs like this:
as §2

The nature of assay [17]: qHTS of pediatric cancer cell lines to identify multiple opportunities for drug repurposing: Confirmatory screen for BT-37 cells (AID 1347117). Further: nearly all actives have a fitted effect of over 55% in size. The gist of the method: as §2
The target in another assay is Furin (Homo sapiens) (UniProt P09958). The assay is described as follows: Furin counterscreen qHTS for Zika virus inhibitors (AID 1347149). Further: nearly all actives have a fitted effect of over 70% in size. In short, it runs like this:
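Fluorogenic cleavage of BOC-RVRR-AMC (2 microM final, Km ~15 µM) was monitored (ex 340, em 450 nm) at 37C after 15 min RT preincubation of 5 nM furin with compounds in HEPES pH 7.0 buffer with CaCl2 and Triton X-100. Percent inhibition was fitted to a 4-parameter Hill curve.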

The target in assay [18] is N-terminal Xaa-Pro-Lys N-methyltransferase 1 (Homo sapiens) (UniProt Q9BV86). The assay is described as follows: qHTS Assay for Inhibitors of N-terminal methyltransferase 1 (NTMT1): LOPAC validation of the NTMT1 SAHH-coupled ThioGlo3 Assay (AID 1347143).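 Further: SAH from peptide methylation measured as thiol fluorescence via SAHH coupling and ThioGlo3; nearly all actives have a fitted effect of over 70% in size.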 The gist of the method: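 Inhibition of NTMT1 methylation of peptide SPKRIA is followed by converting SAH with SAHH and labelling the released thiol with ThioGlo3. Plates are read at 340/450nm before and 30 min after reagent addition, both at room temperature.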

Assay [19] deals with Zika virus NS2B-NS3 protease (unlinked). The assay is described as follows: Optimization of GU AMC qHTS for Zika virus inhibitors: Unlinked NS2B-NS3 protease assay (AID 1347151). Further: nearly all actives have a fitted effect of over 80% in size. The gist of the method: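 Unlinked protease (25 nM final); buffer 10 mM Tris-HCl pH 8.0 + 0.01% Tween 20; AMC substrate; 15 min RT, dark; Δfluorescence normalized to no-inhibitor/no-enzyme controls; 4-parameter Hill fit.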
Potency means the concentration at half of the fitted maximal effect.

Furin (Homo sapiens), sequence (P09958 whole entry, looked up): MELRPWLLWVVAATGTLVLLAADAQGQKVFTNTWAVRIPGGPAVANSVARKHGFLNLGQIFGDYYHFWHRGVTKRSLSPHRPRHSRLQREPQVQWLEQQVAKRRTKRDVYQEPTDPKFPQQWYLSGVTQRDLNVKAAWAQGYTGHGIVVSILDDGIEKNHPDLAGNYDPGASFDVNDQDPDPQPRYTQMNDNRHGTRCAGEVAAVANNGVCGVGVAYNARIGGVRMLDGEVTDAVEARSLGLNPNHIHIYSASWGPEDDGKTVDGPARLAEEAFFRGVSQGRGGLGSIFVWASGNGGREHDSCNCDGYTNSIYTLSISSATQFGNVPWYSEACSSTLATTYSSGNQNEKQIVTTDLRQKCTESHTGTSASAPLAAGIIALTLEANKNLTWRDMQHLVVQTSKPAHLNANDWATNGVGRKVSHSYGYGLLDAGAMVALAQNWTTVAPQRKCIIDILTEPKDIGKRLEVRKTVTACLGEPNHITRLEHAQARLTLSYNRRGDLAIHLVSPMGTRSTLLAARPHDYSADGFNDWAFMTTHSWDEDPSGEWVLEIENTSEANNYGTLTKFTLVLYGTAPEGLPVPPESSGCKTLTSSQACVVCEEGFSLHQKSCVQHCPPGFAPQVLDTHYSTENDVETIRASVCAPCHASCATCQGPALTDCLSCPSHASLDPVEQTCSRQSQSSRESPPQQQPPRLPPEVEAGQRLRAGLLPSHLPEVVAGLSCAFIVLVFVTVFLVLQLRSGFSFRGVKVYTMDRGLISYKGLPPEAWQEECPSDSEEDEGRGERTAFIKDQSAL
N-terminal Xaa-Pro-Lys N-methyltransferase 1 (Homo sapiens), sequence (Q9BV86 whole entry, looked up): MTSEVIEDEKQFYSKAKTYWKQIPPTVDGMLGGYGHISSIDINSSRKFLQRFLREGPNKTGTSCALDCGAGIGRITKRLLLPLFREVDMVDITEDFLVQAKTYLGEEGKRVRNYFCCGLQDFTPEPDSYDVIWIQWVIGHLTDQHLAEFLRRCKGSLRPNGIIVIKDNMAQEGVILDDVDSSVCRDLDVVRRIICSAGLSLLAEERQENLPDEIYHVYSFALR

As for `O=C(NOC[C@H](O)CO)c1ccc(F)c(F)c1Nc1ccc(I)cc1F`, the Potency result in assay [1], in assay [2], in assay [3], in assay [4], in assay [5] and in assay [6] was “inactive” each time. The Potency result in assay [8], in [9], in [10] and in assay [11] was “inactive” in each case. Besides, in assay [7], the Potency was 1.31 µM (active).
`CCC(C)n1ncn(-c2ccc(N3CCN(c4ccc(OC[C@H]5CO[C@](Cn6cncn6)(c6ccc(Cl)cc6Cl)O5)cc4)CC3)cc2)c1=O` (some centres not stated): the Potency result in [1], in assay [12], in assay [13], in assay [4], in assay [14] and in assay [6] was “inactive” in each case. The Potency result in assay [8], in assay [9] and in assay [10] was “inactive” in each case. The Potency is 4.65 µM (active) in assay [2], 3.29 µM (active) in assay [5] and 14.8 µM (active) in assay [15].
Turning to `CC(C=CC1=C(C)CCCC1(C)C)=CC=CC(C)=CC(=O)O`, the Potency result in [1], in assay [16], in assay [12], in assay [3], in assay [13] and in assay [4] was “inactive” throughout. For the same molecule, the Potency result in [17], in assay [6], in assay [7], in assay [8], in assay [9] and in [10] was “inactive” in each case. The Potency entry in [11] and in [15] was “inactive” in each case. Moreover, in [5], the Potency was 16.5 µM (active).
As to `CCOc1ccn(-c2ccc(F)cc2)c(=O)c1C(=O)Nc1ccc(Oc2ccnc(N)c2Cl)c(F)c1`, the Potency in assay [1] was 13.1 µM (active); in [2], 9.27 µM (active); in assay [4], 14.7 µM (active); in [5] it was 7.37 µM (active); in assay [14] it was 10.4 µM (active). In addition, the Potency entry in assay [16], in assay [12], in assay [3], in [13], in [6] and in assay [7] was “inactive” each time. For the same molecule, the Potency result in assay [8], in [10] and in [15] was “inactive” throughout.
In the case of `CNCc1ccc(-c2[nH]c3cc(F)cc4c3c2CCNC4=O)cc1`, the Potency in [1] is 0.147 µM (active); in [2], 6.57 µM (active); in assay [5] it was 5.85 µM (active). Moreover, the Potency entry in assay [16], in assay [12], in [3], in assay [4], in [6] and in [7] was “inactive” in each case. For the same molecule, the Potency entry in assay [8], in [9], in assay [10] and in assay [11] was “inactive” in each case.
Consider `Cn1cnc2c(F)c(Nc3ccc(Br)cc3Cl)c(C(=O)NOCCO)cc21`, for which the Potency result in assay [1], in [2], in assay [16], in assay [12], in assay [13] and in [5] was “inactive” in each case. Further, the Potency entry in assay [6], in assay [8], in [9] and in assay [10] was “inactive” throughout. The Potency in assay [7] is 16.5 µM (active).
For the molecule `COCC(=O)NCC=Cc1ccc2ncnc(Nc3ccc(Oc4ccc(C)nc4)c(C)c3)c2c1`, the Potency was 23.3 µM (active) in [1]; 42.7 µM (active) in assay [12]; 16.5 µM (active) in [3]; 30.2 µM (active) in assay [13]; 24 µM (active) in assay [17]; 26.9 µM (active) in assay [5]. In addition, the Potency in [14] was 38 µM (active); in assay [6] it was 42.7 µM (active); in assay [10], 2.93 µM (active); in [11], 42.7 µM (active); with Furin (Homo sapiens), 30.3 µM (active). The Potency result in assay [4] and in assay [8] was “inactive” in each case.
With `NC(N)=NC(=O)c1nc(Cl)c(N)nc1N`, the Potency in assay [1] is 1.17 µM (active); in [7], 7.37 µM (active); in assay [18] it was 50.1 µM (active); in [19] it was 23.8 µM (active). The Potency entry in assay [16], in assay [12], in assay [3], in [13], in assay [4] and in [14] was “inactive” each time. The Potency entry in [6], in [8], in assay [9], in [11] and in [15] was “inactive” throughout.
As to `Cc1c(CN2CCN(C(=O)C(C)C)CC2)sc2c(N3CCOCC3)nc(-c3cnc(N)nc3)nc12`, the Potency is 1.47 µM (active) in assay [1]; 0.465 µM (active) in assay [2]; 0.737 µM (active) in [12]; 0.737 µM (active) in [17]; 0.737 µM (active) in assay [5]; 0.369 µM (active) in assay [14]. Further, the Potency was 0.737 µM (active) in [7]; 2.08 µM (active) in assay [8]; 0.827 µM (active) in [9]; 0.928 µM (active) in [10]; 1.04 µM (active) in [11]; 1.05 µM (active) in [15].
Regarding `COc1ccc(-c2ccc3c(N4CCOCC4)nc(N4C[C@@H](C)O[C@@H](C)C4)nc3n2)cc1CO`, the Potency in assay [1] was 0.293 µM (active); in [16], 5.22 µM (active); in assay [3], 9.27 µM (active); in [4], 1.47 µM (active); in assay [7], 1.65 µM (active); in [8], 1.31 µM (active). Besides, the Potency is 1.31 µM (active) in assay [9], 0.657 µM (active) in assay [10], 8.33 µM (active) in assay [15] and 24.1 µM (active) in the assay with Furin (Homo sapiens).
Turning to `Oc1cccc(-c2nc(N3CCOCC3)c3oc4ncccc4c3n2)c1`, the Potency was 1.85 µM (active) in assay [1]; 0.759 µM (active) in assay [2]; 0.537 µM (active) in [12]; 13.5 µM (active) in [13]; 2.93 µM (active) in assay [4]; 0.851 µM (active) in [17]. Moreover, the Potency was 0.427 µM (active) in assay [5]; 0.135 µM (active) in [14]; 1.7 µM (active) in [9]; 3.02 µM (active) in [11]; 4.18 µM (active) in assay [15].
